A number with no mark means an inactive call. Entries that show only a call come without a potency. Activity calls are given as the source filed them. Calls come from the whole dose curve; as a rule, active = well fitted curve in the direction sought with a large enough effect in the repeat runs; inconclusive = weak or mixed curves; inactive = flat fitted curve, though single readings scatter. Starred links: 1 amine or outer side, 2 acyl side, 3 side chain; linkers in the order of their positions; H or OH if unused. Positions of bridges follow the written chain, without caps; N, C: chain ends. Non-standard residues stand in square brackets, D forms with d. Residues, ends and D or L forms follow the SMILES beside them. Chains are numbered I, II in the order given. Actinocin(9to1) = Cc1c2oc3c(C)ccc(C(=O)[*:1])c3nc-2c(C(=O)[*:2])c(N)c1=O; NMeV = CN[C@H](C(=O)O)C(C)C; Sar = CNCC(=O)O
Assay: qHTS assay to test for compound auto fluorescence at 460 nm (blue) in HEK293 cell free culture (AID 720681)
Conditions: cell-free medium, autofluorescence 405/460 nm (blue); series mostly up to 91.3 µM; fluorescence, % of fluorescent control: at the top concentration
Description: U.S. Tox21 Program National Center for Advancing Translational Sciences [NCATS] NIH Chemical Genomics Center [NCGC] U.S. Environmental Protection Agency [EPA] National Institutes of Environmental Health Sciences [NIEHS] National Toxicology Program [NTP] U.S. Food and Drug Administration [FDA] Tox21 Assay Overview: Compound auto fluorescence often interferes with screening of the compound library against various biological targets and signaling pathways. Some of these compounds may have fluorophoric properties. Such properties may interfere with the assay outputs resulting in false positives and/or negatives. To decrease such complications and ensure the compound activities are relevant in terms of biological response, the Tox21 10K compound library was screened for auto fluorescence. From the fluorophores used as reporter signals in our screening assays, the auto fluorescence equivalencies of compounds against three fluorophores have been evaluated: Triamterene, Fluorescein and Rose Bengal sodium for blue, green and red fluorescence, respectively. The fluorescence intensities were measured using Excitation/Emission wavelengths at 405/460nm, 485/535nm and 540/590nm for blue, green and red labels, respectively. This assay includes the blue fluorescence data.
Tox21 Assay Protocol Summary: 5 uL of culture medium (DMEM containing 10% FBS) per well was dispensed into black wall/clear bottom 1536-well plates using a Multidrop Combi Dispenser (ThermoFisher Scientific, Waltham, MA). After 23 nL compound or DMSO vehicle was transferred into assay plate by a pintool work station (Kalypsys, San Diego, CA), fluorescence intensities in the assay plates were measured by an Envision (PerkinElmer, Shelton, CT) plate reader using three labels for measuring blue, green and red fluorescence at […] 460, 535 and 590nm respectively.

Structure (SMILES) | fluorescence, % of fluorescent control | Potency
CCN1CCCC1CNC(=O)c1cc(S(=O)(=O)CC)c(N)cc1OC (stereo not given) | 0.283% [at 46 µM] | –
Cc1c2oc3c(C)ccc(C(=O)N[C@@H]4C(=O)N[C@H](C(C)C)C(=O)N5CCC[C@H]5C(=O)N(C)CC(=O)N(C)[C@@H](C(C)C)C(=O)O[C@@H]4C)c3nc-2c(C(=O)N[C@@H]2C(=O)N[C@H](C(C)C)C(=O)N3CCC[C@H]3C(=O)N(C)CC(=O)N(C)[C@@H](C(C)C)C(=O)O[C@@H]2C)c(N)c1=O (I: T[dV]P[Sar][NMeV] / II: T[dV]P[Sar][NMeV]; ester I:1-I:C, II:1-II:C; linker I:N-II:N via Actinocin(9to1)) | – | inactive
BrC1CCC(Br)C(Br)CCC(Br)C(Br)CCC1Br (stereo not given) | – | inactive
N[C@@H]1CONC1=O | 4.34% [at 46 µM] | –
O=C(OCc1ccccc1)c1ccc(O)cc1 | – | inactive
c1ccc2cc3c(ccc4ccccc43)cc2c1 | – | inactive
Nc1nc2ccccc2[nH]1 | – | inactive
CC(C)(C)NCC(O)c1cc(O)cc(O)c1 (stereo not given) | 0.728% [at 46 µM] | –
CC(=O)Nc1ccc(C(=O)CCl)cc1 | – | inactive
CCCCC(CC)COC(=O)CC(C(=O)OCC(CC)CCCC)S(=O)(=O)O (stereo not given) | – | inactive
CC(C)CCCCCCc1ccc(O)cc1 | – | inactive
CC(=O)OCC1=C(C(=O)O)N2C(=O)[C@@H](NC(=O)Cc3cccs3)[C@H]2SC1 | 2.08% [at 46 µM] | –
COC(=O)c1cccc(C(=O)OC)c1 | – | inactive
[Cl][In]([Cl])[Cl] | – | inactive
CCN(CC)C(=O)Nc1ccc(OCC(O)CNC(C)(C)C)c(C(C)=O)c1 (stereo not given) | 0.0726% [at 46 µM] | –
NC12CC3CC(CC(C3)C1)C2 | -0.0477% [at 46 µM] | –
CC(=O)O[C@]1(C(C)=O)CC[C@H]2[C@@H]3C[C@H](C)C4=CC(=O)CC[C@]4(C)[C@H]3CC[C@@]21C | – | inactive
Cc1scc2c1N(C(=O)CN1CCN(C)CC1)c1ccccc1NC2=O | -0.0806% [at 46 µM] | –
CNCCC(Oc1ccc(C(F)(F)F)cc1)c1ccccc1 (stereo not given) | – | inactive
Cc1occc(=O)c1OC(=O)C(C)C | 0.0085% | –

Structure (SMILES) | fluorescence, % of fluorescent control | Potency
O=C(Oc1ccccc1)c1ccccc1O | – | inactive
C1COC(NC(C2CC2)C2CC2)=N1 | -0.0082% [at 46 µM] | –
c1cc(C(c2ccc(OCC3CO3)cc2)C(c2ccc(OCC3CO3)cc2)c2ccc(OCC3CO3)cc2)ccc1OCC1CO1 (stereo not given) | 4.03% [at 95.7 µM] | –
CC(=O)N[C@@H](CS)C(=O)O | – | inactive
COc1ccc(CCN(C)CCCC(C#N)(c2ccc(OC)c(OC)c2)C(C)C)cc1OC (stereo not given) | – | inactive
OCCOCCN1CCN(C(c2ccccc2)c2ccc(Cl)cc2)CC1 (stereo not given) | – | inactive
CC(C)CCOCc1ccccc1 | -0.0925% | –
O=Cc1ccc(Cl)cc1 | -0.0197% | –
Cc1cc(C(C)(C)C)c(O)c(C(C)(C)C)c1 | – | inactive
CCCC(=O)c1ccccc1 | 0.0524% | –
O=C(Cl)c1cccc(C(=O)Cl)c1 | – | inactive
CCCCCCCCCCCCCC[P+](CCCC)(CCCC)CCCC | – | inactive
NCCO | – | inactive
Cc1ccnc2c1NC(=O)c1cccnc1N2C1CC1 | – | inactive
CCC(C)(C)C(=O)O[C@H]1C[C@@H](C)C=C2C=C[C@H](C)[C@H](CC[C@@H]3C[C@@H](O)CC(=O)O3)[C@H]21 | – | inactive
CCn1c2ccccc2c2cc(N)ccc21 | – | inactive
c1cnc2cc3c(cc2n1)C1CNCC3C1 | -0.208% [at 95.7 µM] | –
CCCNC(C)C(=O)Nc1ccccc1C (stereo not given) | -0.119% [at 46 µM] | –
CC(C)(C)c1ccccc1 | -0.0124% | –
Oc1c(Cl)cc(Cl)c(Cl)c1Cc1c(O)c(Cl)cc(Cl)c1Cl | – | inactive

Reference: PubChem BioAssay (Tox21)
